{"source": "PubChem BioAssay AID1851", "about": "(National Center for Advancing Translational Sciences (NCATS), 2009)", "note": "About 5,100 (32%) of roughly 16,000 compounds were called active. Another 25% or so got no clear call; they are omitted. The call rests on the fitted dose curve; in most records, active means well fitted curve in the direction sought with a large enough effect; inconclusive means small, poorly fitted or top-dose-only effect, or effect the other way; inactive means no such curve, though single readings can be large or run the other way. This is one part of the list. On the % scale 0 is the no-effect control and ±100 the full control effect.", "data": [{"target": "Cytochrome P450 3A4 (Homo sapiens) (UniProt P08684)", "sequence (P08684 whole entry, looked up)": "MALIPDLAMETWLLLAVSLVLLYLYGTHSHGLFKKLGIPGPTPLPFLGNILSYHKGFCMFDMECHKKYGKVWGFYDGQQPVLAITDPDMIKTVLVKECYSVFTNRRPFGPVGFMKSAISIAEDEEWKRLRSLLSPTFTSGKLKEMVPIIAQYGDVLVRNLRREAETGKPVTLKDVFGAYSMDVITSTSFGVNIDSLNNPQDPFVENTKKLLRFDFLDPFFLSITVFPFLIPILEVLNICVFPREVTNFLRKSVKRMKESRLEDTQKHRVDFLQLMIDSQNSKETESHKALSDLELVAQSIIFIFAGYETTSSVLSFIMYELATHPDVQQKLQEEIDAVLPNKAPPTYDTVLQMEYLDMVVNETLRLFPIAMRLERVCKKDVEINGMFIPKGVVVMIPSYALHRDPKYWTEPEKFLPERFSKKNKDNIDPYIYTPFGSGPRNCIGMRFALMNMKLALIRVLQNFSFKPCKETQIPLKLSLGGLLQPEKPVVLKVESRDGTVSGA", "assay": "Cytochrome panel assay with activity outcomes", "conditions": "recombinant CYP, pro-luciferin dealkylation, luminescence, p450-cyp3a4; series mostly up to 57.1 µM; activity, negative = inhibition: at the top concentration", "values": [{"molecule": "O=C(O)CC[C@@H](C(=O)O)N1C(=O)c2ccccc2C1=O", "activity, negative = inhibition": "-3.86% [at 11.4 µM] (inactive)"}, {"molecule": "Cn1cc(C(=O)N/N=C/C(Br)=C\\c2ccccc2)ccc1=O", "activity, negative = inhibition": "-21.8% (inactive)"}, {"molecule": "CC[n+]1c(P(=O)([O-])c2ccccc2)[nH]c2ccccc21", "activity, negative = inhibition": "-3.39% [at 2.29 µM] (inactive)"}, {"molecule": "CCOc1cc2[nH]c(=S)n(CCCC(=O)NCc3ccco3)c(=O)c2cc1OCC", "AC50": "3.98 µM (active)"}, {"molecule": "COc1ccc(C(N)=O)cc1NC(=O)c1cccc(F)c1", "activity, negative = inhibition": "7.69% (inactive)"}, {"molecule": "Cc1ccc(C(=O)N/N=C/c2cc(C)n(-c3ccc(Br)cc3)c2C)cc1[N+](=O)[O-]", "activity, negative = inhibition": "23.5% (inactive)"}, {"molecule": "CO/N=C(\\C)CCN1CCCc2nc(C)c(C)cc21", "activity, negative = inhibition": "-26.4% [at 11.4 µM] (inactive)"}, {"molecule": "CCNc1nc(NCC)nc(N(C)N)n1", "activity, negative = inhibition": "-10.2% (inactive)"}, {"molecule": "Cc1cc(O)c(/C=N/Nc2cccc(Cl)c2)c(=O)o1", "AC50": "5.62 µM (active)"}, {"molecule": "CCOC(=O)CSc1nc2ccccc2c(=O)n1CC1CCC(C(=O)NCc2ccco2)CC1", "note": "(stereo not given)", "AC50": "5.01 µM (active)"}, {"molecule": "Cc1c(C(=O)O)oc2ccc(S(=O)(=O)NCc3ccc4c(c3)OCO4)cc12", "AC50": "15.8 µM (active)"}, {"molecule": "CN1CCN(NC(=O)c2ccccc2F)CC1", "activity, negative = inhibition": "4.34% (inactive)"}, {"molecule": "COc1ccc(-c2cc(C(F)(F)F)nc(N3CCOCC3)n2)cc1OC", "AC50": "15.8 µM (active)"}, {"molecule": "N=C(N)SCCc1ccc(OCc2ccc([N+](=O)[O-])cc2)cc1", "activity, negative = inhibition": "-23.5% (inactive)"}, {"molecule": "COc1cccc2cc(NC(=O)C3CCCCC3)c(=O)oc12", "activity, negative = inhibition": "-11.8% (inactive)"}, {"molecule": "Cc1ccc(C(=O)CNc2nc3c(c(=O)[nH]c(=O)n3C)n2Cc2ccccc2)cc1", "AC50": "5.01 µM (active)"}, {"molecule": "CC(=O)C=NCC(=O)O", "activity, negative = inhibition": "-0.504% [at 11.4 µM] (inactive)"}, {"molecule": "Cc1ccccc1Cn1nc(C)c(NC(=O)c2sc3ccccc3c2Cl)c1C", "AC50": "11.2 µM (active)"}, {"molecule": "COc1ccc(/C(C)=N/NC(=O)c2ccc(CSc3cccc4cccnc34)cc2)cc1OC", "AC50": "3.16 µM (active)"}, {"molecule": "COc1ccc(CNc2ncnc3ccc(-c4ccccc4CN(C)C)cc23)c(OC)c1", "AC50": "7.94 µM (active)"}, {"molecule": "CC(=O)Nc1ccc(C#Cc2ccc(NC(C)=O)cc2)cc1", "activity, negative = inhibition": "-11.2% (inactive)"}, {"molecule": "COc1cc2nc(N3CCN(C(=O)OCc4ccccc4)[C@H](C(=O)NC(C)(C)C)C3)nc(N)c2cc1OC", "AC50": "3.98 µM (active)"}, {"molecule": "O=C(O)CCC(=O)N1CCc2cc(S(=O)(=O)N3CCCCC3)ccc21", "activity, negative = inhibition": "3.03% (inactive)"}, {"molecule": "C=CCSc1nn2c(=O)c3ccccc3nc2s1", "AC50": "20 µM (active)"}, {"molecule": "NC(=O)C1CCN(C(=O)OCc2ccccc2)CC1", "activity, negative = inhibition": "-2.06% (inactive)"}, {"molecule": "O=C(CO)N/N=C/c1ccccc1F", "activity, negative = inhibition": "-1.22% (inactive)"}, {"molecule": "COc1ccc(C(=O)N2CCC3(CCN(C)CC3)CC2)cc1", "activity, negative = inhibition": "-26% (inactive)"}, {"molecule": "O=C1c2ccccc2C(=O)c2c1ccc(C(=O)O)c2-c1ccc2ccccc2c1", "activity, negative = inhibition": "-2.24% [at 11.4 µM] (inactive)"}, {"molecule": "CCOc1c(OC(C)=O)ccc(/C=C/c2ccc3cccc(OC(C)=O)c3n2)c1[N+](=O)[O-]", "AC50": "10 µM (active)"}, {"molecule": "CC(C)(C)CNC(CO)C12CC3CC(CC(C3)C1)C2", "note": "(stereo not given)", "activity, negative = inhibition": "-5.44% (inactive)"}]}]}
